PubChem BioAssay (NCATS)
Results filed as inconclusive are left out. Calls of active or inactive are those of the source. Calls come from the whole dose curve; as a rule, active = well fitted inhibition curve with a large enough effect; inconclusive = small, poorly fitted or top-dose-only effect; inactive = flat fitted curve, though single readings scatter.

How the values were obtained:
[1] = test system: ICS; test: qHTS profiling for inhibitors of Plasmodium falciparum proliferation (AID 504749);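 note: 0% = DMSO vehicle and full inhibition = artemisinin control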; conditions: P. falciparum in erythrocytes, SYBR Green DNA, 72 h; series mostly up to 28.7 µM
Procedure, shortened: (§1)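 Infected RBCs, 0.3% parasitemia/2.5% Hct final; cpd 72 h, 37 C, 5% CO2; lysis buffer with saponin/triton/SYBR Green I, o/n RT dark; FI 485/535; norm. to artemisinin (0.29 uM) and DMSO.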

[2] = test system: JCK; test: as above; conditions: P. falciparum in erythrocytes, SYBR Green DNA, 72 h; series mostly up to 28.7 µM
Procedure, shortened: as §1

[3] = test system: N140; test: as above; conditions: P. falciparum in erythrocytes, SYBR Green DNA, 72 h; series mostly up to 28.7 µM
Procedure, shortened: as §1

[4] = test system: P93_24; test: as above; conditions: P. falciparum in erythrocytes, SYBR Green DNA, 72 h; series mostly up to 28.7 µM
Procedure, shortened: as §1

[5] = test system: P94_40; test: as above; conditions: P. falciparum in erythrocytes, SYBR Green DNA, 72 h; series mostly up to 28.7 µM
Procedure, shortened: as §1

[6] = test system: PAD; test: as above; conditions: P. falciparum in erythrocytes, SYBR Green DNA, 72 h; series mostly up to 28.7 µM
Procedure, shortened: as §1

[7] = test system: PC15; test: as above; conditions: P. falciparum in erythrocytes, SYBR Green DNA, 72 h; series mostly up to 28.7 µM
Procedure, shortened: as §1

[8] = test system: PC26; test: as above; conditions: P. falciparum in erythrocytes, SYBR Green DNA, 72 h; series mostly up to 28.7 µM
Procedure, shortened: as §1

[9] = test system: PC49; test: as above; conditions: P. falciparum in erythrocytes, SYBR Green DNA, 72 h; series mostly up to 28.7 µM
Procedure, shortened: as §1

[10] = test system: SC27B; test: as above; conditions: P. falciparum in erythrocytes, SYBR Green DNA, 72 h; series mostly up to 28.7 µM
Procedure, shortened: as §1

[11] = test system: TAB109; test: as above; conditions: P. falciparum in erythrocytes, SYBR Green DNA, 72 h; series mostly up to 28.7 µM
Procedure, shortened: as §1

[12] = test system: TAB113; test: as above; conditions: P. falciparum in erythrocytes, SYBR Green DNA, 72 h; series mostly up to 28.7 µM
Procedure, shortened: as §1

[13] = test system: TAB165; test: as above; conditions: P. falciparum in erythrocytes, SYBR Green DNA, 72 h; series mostly up to 28.7 µM
Procedure, shortened: as §1

[14] = test system: W2; test: as above; conditions: P. falciparum in erythrocytes, SYBR Green DNA, 72 h; series mostly up to 28.7 µM
Procedure, shortened: as §1

[15] = test system: KB-3-1; test: Cytotoxic Profiling of Annotated Libraries Using Quantitative High-Throughput Screening (AID 1296008); conditions: Five cell lines viability, CellTiter-Glo ATP luminescence, 48-72 h; max response: hits give low values; note: % is set by controls: 0 for no effect and ±100 for the full control effect
Procedure, shortened: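 Cytotoxicity was measured as CellTiter-Glo ATP luminescence, read after 10 min at room temperature. Compound treatment of the cells lasted 48 or 72 hr at 37 degrees Celsius in a qHTS format.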
Note: nearly all actives have a fitted effect of over 60% in size.

CC(O)CN(C)C (stereo not given)
inactive: Potency [1] | Potency [2] | Potency [3] | Potency [4] | Potency [5] | Potency [6] | Potency [7] | Potency [8] | Potency [9] | Potency [10] | Potency [11] | Potency [12] | Potency [13] | Potency [14] | max response [15] -6.37%

O=C(O)COc1ccccc1/C=N/NC(=O)c1ccncc1
inactive: Potency [1] | Potency [2] | Potency [3] | Potency [4] | Potency [5] | Potency [6] | Potency [7] | Potency [8] | Potency [9] | Potency [10] | Potency [11] | Potency [12] | Potency [13] | Potency [14] | max response [15] 4.6%

N=C(N)n1cccn1
inactive: Potency [1] | Potency [2] | Potency [3] | Potency [4] | Potency [5] | Potency [6] | Potency [7] | Potency [8] | Potency [9] | Potency [10] | Potency [11] | Potency [12] | Potency [13] | Potency [14] | max response [15] 3.42%

C=Cc1ccc(S(=O)(=O)O)cc1
inactive: Potency [1] | Potency [2] | Potency [3] | Potency [4] | Potency [5] | Potency [6] | Potency [7] | Potency [8] | Potency [9] | Potency [10] | Potency [11] | Potency [12] | Potency [13] | Potency [14] | max response [15] 36.9%

COc1ccc(C(=O)c2ccc(C)cc2)c(O)c1
inactive: Potency [1] | Potency [2] | Potency [3] | Potency [4] | Potency [5] | Potency [6] | Potency [7] | Potency [8] | Potency [9] | Potency [10] | Potency [11] | Potency [12] | Potency [13] | Potency [14] | max response [15] 4.04%

CC(=O)Oc1cc(C(F)(F)F)ccc1C(=O)O
inactive: Potency [1] | Potency [2] | Potency [3] | Potency [4] | Potency [5] | Potency [6] | Potency [7] | Potency [8] | Potency [9] | Potency [10] | Potency [11] | Potency [12] | Potency [13] | Potency [14] | max response [15] 0.097%

OB(O)O
inactive: Potency [1] | Potency [2] | Potency [3] | Potency [4] | Potency [5] | Potency [6] | Potency [7] | Potency [8] | Potency [9] | Potency [10] | Potency [11] | Potency [12] | Potency [13] | Potency [14] | max response [15] -9%

CCCCC(CC)COS(=O)(=O)O (stereo not given)
inactive: Potency [1] | Potency [2] | Potency [3] | Potency [4] | Potency [5] | Potency [6] | Potency [7] | Potency [8] | Potency [9] | Potency [10] | Potency [11] | Potency [12] | Potency [13] | Potency [14] | max response [15] -16.9%
